PubChem BioAssay (NCATS)
Results filed as inconclusive are left out. Calls of active or inactive are those of the source. The call rests on the fitted dose curve; in most records, active means well fitted curve in the direction sought with a large enough effect; inconclusive means small, poorly fitted or top-dose-only effect, or another doubt; inactive means no such curve, though single readings can be large; an effect the other way counts as inactive or inconclusive.

Experiments:
JEG-3 = test: Primary qHTS to identify gynecologic anti-cancer compounds using libraries of approved drugs and bioactive compounds (AID 1345084); conditions: Gynecologic cancer cell panel viability, ATPlite luminescence, 48 h; series mostly up to 57.5 µM; further: nearly all actives have a fitted effect of over 55% in size; further: potency means the concentration at half of the fitted maximal effect
Summary of the method: (§1)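 48 h compound exposure at 37 C, 5% CO2; five-point qHTS. ATPlite luminescence readout of cell ATP.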

OV90 = test: as above; conditions: Gynecologic cancer cell panel viability, ATPlite luminescence, 48 h; series mostly up to 57.5 µM
Summary of the method: as §1

PA-1 = test: as above; conditions: Gynecologic cancer cell panel viability, ATPlite luminescence, 48 h; series mostly up to 57.5 µM
Summary of the method: as §1

SKOV3 = test: as above; conditions: Gynecologic cancer cell panel viability, ATPlite luminescence, 48 h; series mostly up to 57.5 µM
Summary of the method: as §1

Tov-21-G = test: as above; conditions: Gynecologic cancer cell panel viability, ATPlite luminescence, 48 h; series mostly up to 57.5 µM
Summary of the method: as §1

Tov112D = test: as above; conditions: Gynecologic cancer cell panel viability, ATPlite luminescence, 48 h; series mostly up to 57.5 µM
Summary of the method: as §1

[1] = Drug repurposing screens with cells derived from glioblastoma tumor samples (AID 1345199); conditions: GBM patient neurospheres viability, ATP luminescence, 48 h; further: nearly all actives have a fitted effect of over 40% in size
Summary of the method: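 Four patient lines of CD133+ GBM neurospheres were screened at several concentrations; hits were retested in those lines plus three slower-growing GBM lines, using 48-hour treatment and ATP-based viability.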
On the % scale 0 is the no-effect control and ±100 the full control effect.

CCOc1ccccc1OCCNC(C)Cc1ccc(OC)c(S(N)(=O)=O)c1 (stereo not drawn)
inactive: Potency (JEG-3) | Potency (OV90) | Potency (PA-1) | Potency (SKOV3) | Potency (Tov-21-G) | Potency (Tov112D)

CC(O)C1C(=O)N2C(C(=O)O)=C(SC3CNC(C(=O)N(C)C)C3)C(C)C12 (stereo not drawn)
inactive: Potency (JEG-3) | Potency (OV90) | Potency (PA-1) | Potency (SKOV3) | Potency (Tov-21-G) | Potency (Tov112D)

C[C@]1(CO)CN(c2cc(C(=O)Nc3ccc4c(c3)-c3c(c(C(N)=O)nn3-c3ccc(F)cc3)CC4)c(Cl)cn2)C[C@@]1(C)CO
inactive: Potency (JEG-3) | Potency (OV90)
active: Potency (PA-1) 11.2 µM

OCc1ccc(-c2ccc(-c3ccc(CO)s3)o2)s1
active: Potency (OV90) 3.16 µM | Potency (PA-1) 0.355 µM | Potency (SKOV3) 12.6 µM
inactive: Potency (JEG-3) | Potency (Tov-21-G)

CCCCCCCCCC(=O)N[C@@H](Cc1c[nH]c2ccccc12)C(=O)N[C@H](CC(N)=O)C(=O)N[C@@H](CC(=O)O)C(=O)N[C@@H]1C(=O)NCC(=O)N[C@@H](CCCN)C(=O)N[C@@H](CC(=O)O)C(=O)N[C@H](C)C(=O)N[C@@H](CC(=O)O)C(=O)NCC(=O)N[C@H](CO)C(=O)N[C@@H]([C@@H](C)CC(=O)O)C(=O)N[C@@H](CC(=O)c2ccccc2N)C(=O)O[C@@H]1C
inactive: Potency (JEG-3) | Potency (OV90) | Potency (PA-1) | Potency (SKOV3) | Potency (Tov-21-G) | Potency (Tov112D)

COc1cc(C(=O)NS(=O)(=O)c2ccccc2C)ccc1Cc1cn(C)c2ccc(NC(=O)OC3CCCC3)cc12
inactive: Potency (JEG-3) | Potency (OV90) | Potency (PA-1) | Potency (SKOV3) | Potency (Tov-21-G) | Potency (Tov112D) | activity, negative = cell killing ([1]; at 45.9 µM (top of the series), tumour line B) -14.2% | activity, negative = cell killing ([1]; at 45.9 µM (top of the series), tumour line D) -15.9% | activity, negative = cell killing ([1]; at 46.1 µM (top of the series), tumour line C) 5.07%

CCNC(=O)Nc1ccc2ncc(Nc3ccc(C)cc3)nc2n1
inactive: Potency (JEG-3) | Potency (OV90) | Potency (PA-1) | Potency (SKOV3) | Potency (Tov-21-G) | Potency (Tov112D)

Cn1c(=O)n(-c2ccc(C(C)(C)C#N)cc2)c2c3cc(-c4cnc5ccccc5c4)ccc3ncc21
active: Potency (OV90) 1.41 µM
inactive: Potency (JEG-3)

CC(C)(C)c1cc(NC(=O)Nc2ccc(-c3cn4c(n3)sc3cc(OCCN5CCOCC5)ccc34)cc2)no1
inactive: Potency (JEG-3) | Potency (OV90) | Potency (PA-1) | Potency (SKOV3) | Potency (Tov-21-G) | Potency (Tov112D)

COc1ccc(-n2nc(C(N)=O)c3c2C(=O)N(c2ccc(N4CCCCC4=O)cc2)CC3)cc1
inactive: Potency (JEG-3) | Potency (OV90) | Potency (PA-1) | Potency (SKOV3) | Potency (Tov-21-G) | Potency (Tov112D)

CCCNC(=O)Nc1ccc(Oc2ncnc3cc(OC)c(OC)cc23)cc1Cl
inactive: Potency (JEG-3) | Potency (OV90) | Potency (PA-1) | Potency (SKOV3) | Potency (Tov-21-G) | Potency (Tov112D)

O=C(O)Cn1nnc(-c2cc(N3CCC(Oc4cc(F)ccc4Br)CC3)no2)n1
inactive: Potency (JEG-3) | Potency (OV90) | Potency (PA-1) | Potency (SKOV3) | Potency (Tov-21-G) | Potency (Tov112D)

Cn1c(CNc2ccc(C(=N)N)cc2)nc2cc(C(=O)N(CCC(=O)O)c3ccccn3)ccc21
inactive: Potency (JEG-3) | Potency (OV90) | Potency (PA-1) | Potency (SKOV3) | Potency (Tov-21-G) | Potency (Tov112D)

Clc1cccc(-c2nnnn2Cc2cccnc2)c1Cl
inactive: Potency (JEG-3) | Potency (OV90) | Potency (PA-1) | Potency (SKOV3) | Potency (Tov-21-G) | Potency (Tov112D)

CC(=O)c1c(C)c2cnc(Nc3ccc(N4CCNCC4)cn3)nc2n(C2CCCC2)c1=O
inactive: activity change, negative = cytotoxicity (JEG-3) -5.97% [at 6.55 µM] | activity change, negative = cytotoxicity (OV90) 15% [at 6.55 µM] | activity change, negative = cytotoxicity (PA-1) -9.61% [at 6.55 µM] | activity change, negative = cytotoxicity (SKOV3) 4.84% [at 6.55 µM] | activity change, negative = cytotoxicity (Tov-21-G) -13.1% [at 6.55 µM] | activity change, negative = cytotoxicity (Tov112D) -4.97% [at 6.55 µM]

CC(C)c1noc(N2CCC(COc3ccc(-c4ccc(S(C)(=O)=O)cc4)nc3)CC2)n1
inactive: Potency (JEG-3) | Potency (OV90) | Potency (PA-1) | Potency (SKOV3) | Potency (Tov-21-G) | Potency (Tov112D)

Cc1ccc(NC(=O)C2(c3ccc4c(c3)OC(F)(F)O4)CC2)nc1-c1cccc(C(=O)O)c1
inactive: Potency (JEG-3) | Potency (OV90) | Potency (PA-1) | Potency (SKOV3) | Potency (Tov-21-G) | Potency (Tov112D)

CN(C1CCc2c(c3ccccc3n2CC(=O)O)C1)S(=O)(=O)c1ccc(F)cc1 (stereo not drawn)
inactive: Potency (JEG-3) | Potency (OV90) | Potency (PA-1) | Potency (SKOV3) | Potency (Tov-21-G) | Potency (Tov112D)

Cc1cn2c(-c3cn[nH]c3)cnc2c(Nc2ccc(C(=O)N3CCNCC3)cc2F)n1
inactive: Potency (JEG-3) | Potency (OV90)

COc1cccc(Nc2c(C(N)=O)cnc3c(C)cc(S(=O)(=O)c4cccc(C(=O)N(C)C)c4)cc23)c1
inactive: Potency (JEG-3) | Potency (OV90) | Potency (PA-1) | Potency (SKOV3) | Potency (Tov-21-G) | Potency (Tov112D)

Cc1c(Cn2c(C)nc3c(C(=O)O)cc(N4CCOCC4)cc32)cccc1C(F)(F)F
inactive: Potency (JEG-3) | Potency (OV90) | Potency (PA-1) | Potency (SKOV3) | Potency (Tov-21-G) | Potency (Tov112D)

O=C1CCC[C@@H]2[C@H]3CCC[N+]4([O-])CCC[C@@H](CN12)[C@@H]34 (stereo partly drawn)
inactive: Potency (JEG-3) | Potency (OV90) | Potency (PA-1) | Potency (SKOV3) | Potency (Tov-21-G) | Potency (Tov112D)

C=CC(=O)Nc1cccc(Oc2nc(Nc3ccc(N4CCN(C)CC4)cc3OC)ncc2Cl)c1
active: Potency (SKOV3) 15.8 µM
inactive: Potency (JEG-3) | Potency (OV90) | Potency (PA-1)

C1Cc2[nH]nc(-c3nn[nH]n3)c2C1
inactive: Potency (JEG-3) | Potency (OV90) | Potency (PA-1) | Potency (SKOV3) | Potency (Tov-21-G) | Potency (Tov112D)
